Active and inactive are the calls of the source. How the source made its calls: active means hit-call score of the fitted dose curve at least 0.9, where 1 is the maximum; inactive means score below 0.9.
system: not listed separately; assay: ATG_PBREM_CIS: Attagene CIS-FACTORIAL HepG2 Assay for human Phenobarbital-responsive Enhancer Module (PBREM) (AID 2282955); details: HepG2 PBREM cis-reporter, Attagene multiplexed transcription; actives raise or lower the signal
In short: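 Multiplexed cis-reporter readout in human hepatoma HepG2 cells; PBREM-regulated transcript quantified after 24 h exposure by fluorescent RT-PCR fragment analysis. Signal changes up or down fitted relative to DMSO.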

Row | SMILES | outcome | AC50
1 | COP(=O)(O)OC | inactive | –
2 | CCOS(=O)(=O)OCC | inactive | –
3 | OCC(F)(F)OC(F)(F)C(F)(F)OC(F)(F)C(F)(F)OC(F)(F)CO | inactive | –
4 | [N-]=[N+]=[N-] | inactive | –
5 | O=S1(=O)OCC2C(CO1)C1(Cl)C(Cl)=C(Cl)C2(Cl)C1(Cl)Cl (centres undefined) | inactive | –
6 | FC(F)(F)C(F)(C(F)(F)F)C(F)(F)C(F)(F)CC1CO1 (centres undefined) | inactive | –
7 | CCOP(=S)(OCC)SCn1nnc2ccccc2c1=O | – | 1.32 µM (active)
8 | O=C(O)C=CC(F)(C(F)(F)F)C(F)(F)F | inactive | –
9 | O=P1(N(CCCl)CCCl)NCCCO1 (centres undefined) | inactive | –
10 | c1nc[nH]n1 | inactive | –

molecular target: Paired box protein Pax-6 (Homo sapiens) (UniProt P26367); assay: ATG_Pax6_CIS: Attagene CIS-FACTORIAL HepG2 Assay for human Paired Box 6 (PAX6) (AID 2282956); details: HepG2 CIS-FACTORIAL PAX6 reporter transcription, RNA readout; actives raise or lower the signal
In short: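 Transient MRTU transfection of HepG2 → compound exposure 24 h → TriZol RNA, oligo(dT) RT → PCR, 6-FAM primer extension, HpaI cut → capillary electrophoresis; activity fitted both directions against DMSO.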

Paired box protein Pax-6 (Homo sapiens), sequence (P26367 whole entry, looked up): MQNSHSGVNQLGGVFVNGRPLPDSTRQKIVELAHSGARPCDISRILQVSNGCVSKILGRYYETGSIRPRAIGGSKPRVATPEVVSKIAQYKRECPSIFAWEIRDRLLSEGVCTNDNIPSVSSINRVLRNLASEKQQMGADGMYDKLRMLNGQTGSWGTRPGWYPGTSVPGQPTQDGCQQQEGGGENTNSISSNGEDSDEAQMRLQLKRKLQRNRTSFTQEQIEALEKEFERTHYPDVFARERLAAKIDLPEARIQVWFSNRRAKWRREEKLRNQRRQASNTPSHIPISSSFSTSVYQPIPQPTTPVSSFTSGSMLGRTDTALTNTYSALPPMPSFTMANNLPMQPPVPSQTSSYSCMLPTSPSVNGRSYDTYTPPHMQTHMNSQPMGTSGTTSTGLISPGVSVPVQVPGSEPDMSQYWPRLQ

Row | SMILES | outcome | AC50
11 | O=C(O)C(F)(F)OC(F)(F)C(F)(F)OC(F)(F)C(=O)O | inactive | –
12 | N#Cc1cc([N+](=O)[O-])ccc1N | inactive | –
13 | COP(=O)(O)OC | inactive | –
14 | CCOS(=O)(=O)OCC | inactive | –
15 | Nc1cc2c3c(c1)C(c1ccccc1)=N[C@@H](NC(=O)c1cccnc1)C(=O)N3CC2 | inactive | –
16 | Oc1ccc(I)cc1 | inactive | –
17 | C/C(=N\NC(=O)Nc1cc(F)cc(F)c1)c1ncccc1C(=O)O | inactive | –
18 | CCOP(=S)(OCC)SCSCC | inactive | –
19 | OCC(F)(F)OC(F)(F)C(F)(F)OC(F)(F)C(F)(F)OC(F)(F)CO | inactive | –
20 | [N-]=[N+]=[N-] | inactive | –
21 | O=S1(=O)OCC2C(CO1)C1(Cl)C(Cl)=C(Cl)C2(Cl)C1(Cl)Cl (centres undefined) | – | 100 µM (active)
22 | Oc1ccccc1Br | inactive | –
23 | FC(F)(F)C(F)(C(F)(F)F)C(F)(F)C(F)(F)CC1CO1 (centres undefined) | inactive | –
24 | C=CC(=O)OCC(CC)(COC(=O)C=C)COC(=O)C=C | – | 15.5 µM (active)
25 | CC1(C)CN=C(NN=C(/C=C/c2ccc(C(F)(F)F)cc2)/C=C/c2ccc(C(F)(F)F)cc2)NC1 | inactive | –
26 | CCOP(=S)(OCC)SCn1nnc2ccccc2c1=O | inactive | –
27 | O=C(O)C=CC(F)(C(F)(F)F)C(F)(F)F | inactive | –
28 | O=C(O)C(F)(OC(F)(F)C(F)(F)C(F)(F)F)C(F)(F)F (centres undefined) | inactive | –
29 | CC1=C(C(=O)Nc2ccccc2)S(=O)(=O)CCO1 | – | 19.9 µM (active)
30 | O=P1(N(CCCl)CCCl)NCCCO1 (centres undefined) | inactive | –

Row | SMILES | outcome | AC50
31 | OCC1CO1 (centres undefined) | inactive | –
32 | Nc1ccc(Cl)cc1 | inactive | –
33 | CNC(=O)Oc1ccc(N(C)C)c(C)c1 | inactive | –
34 | Nc1ccc(Sc2ccc(N)cc2)cc1 | inactive | –
35 | c1ccc2c(c1)sc1ccccc12 | inactive | –
36 | CC(O)C#N (centres undefined) | inactive | –
37 | OCC(F)(F)OC(F)(F)C(F)(F)OC(F)(F)CO | inactive | –
38 | CCCCN(CCCC)N=O | inactive | –
39 | CC(O)C(F)(F)C(F)(F)F (centres undefined) | inactive | –
40 | CCN(CC)c1ccccc1 | inactive | –
41 | O=C(O)C(F)(F)C(F)(F)C(=O)O | inactive | –
42 | CCCCc1ccccc1 | inactive | –
43 | N#Cc1c(-c2ccc(Cl)cc2)[nH]c(C(F)(F)F)c1Br | inactive | –
44 | O=[N+]([O-])c1ccccc1 | inactive | –
45 | CCOC(=O)c1ccccc1C(=O)OCC | inactive | –
46 | c1nc[nH]n1 | inactive | –
47 | CCC(C)(C)c1ccc(O)cc1 | inactive | –
48 | c1cc2c3c(cccc3c1)CC2 | inactive | –
49 | O=C(O)C(Cl)Cl | inactive | –

— PubChem BioAssay (EPA / NIEHS)
